Seven compounds from PubChem BioAssay (Tox21) can be followed below.

The structures appear in SMILES notation. Inconclusive results are not listed. Calls of active or inactive are those of the source. Unless noted, calls follow the shape of the full dose curve.

A short description of assay [1]: Nuclear factor erythroid 2-related factor 2/antioxidant responsive element (Nrf2/ARE) small molecule agonists: qHTS cell viability counter screen in human keratinocytes (AID 1919968; active = well fitted curve in the direction sought with a large enough effect in the repeat runs; an effect the other way counts as inactive or inconclusive; also: nearly all actives have a fitted effect of over 55% in size; also: potency is read from the fitted curve at half-maximal effect). The gist of the method:
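Seed 1,500 KeratinoSens cells per well, then incubate 5 h at 37 C/5% CO2. Add compounds in DMSO and incubate 23 h. Add CellTiter-Fluor, wait 1 h and read fluorescence.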
(In general: qHTS replaces the single test concentration by a dilution series.)

Assay [2] can be described thus: Nuclear factor erythroid 2-related factor 2/antioxidant responsive element (Nrf2/ARE) small molecule agonists: luciferase reporter gene qHTS assay in human keratinocytes (AID 1919969). Also: nearly all actives have a fitted effect of over 35% in size.
For assay [3], the target named is Gonadotropin-releasing hormone receptor (Homo sapiens) (UniProt P30968). The assay is described as follows: Human gonadotropin-releasing hormone receptor (GnRHR) small molecule agonists, calcium flux assay in GnRHR-HEK293 cells (AID 1920063). Also: nearly all actives have a fitted effect of over 35% in size. The gist of the method:
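Cells: HEK293 stably expressing human GnRHR. Steps: overnight (18 h) culture, 1 h calcium dye loading at 37 C, compound addition, kinetic fluorescence read at 480/540 nm. Each compound tested at 15 concentrations in triplicate.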
Background: Calcium flux is commonly read through the fluorescence of an indicator in the cells.

Assay [4] can be described thus: G protein-coupled receptor (GPCR) small molecule agonists, calcium flux assay: HEK293 wild type cell line counter screen (AID 1920065). The gist of the method:
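Counter-screen of the Tox21 10K library for non-specific calcium release: dye-loaded cells received compounds in DMSO and were monitored by kinetic fluorescence (480/540 nm, 3 min). Fifteen concentrations, run in triplicate.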

Assay [5] is described as follows: p53 small molecule agonists, cell-based qHTS assay with human liver microsomes (AID 1963577).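 Also: p53 response element beta-lactamase reporter cells with liver microsomes plus NADPH.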 An outline of the steps: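 Metabolically competent format: test substances, human liver microsomes and NADPH (both 0.5 mg/mL final) incubated with p53RE-bla cells 16 h at 37 C. Beta-lactamase reporter signal then quantified by fluorescence.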
The nature of assay [6]: p53 small molecule agonists, cell-based qHTS assay with human liver microsomes: qHTS cell viability counter screen (AID 1963579). Also: nearly all actives have a fitted effect of over 45% in size. An outline of the steps: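 Tox21 library compounds, delivered from DMSO stocks, were tested on p53RE-bla cells together with 0.5 mg/mL human liver microsomes and 0.5 mg/mL NADPH (final) over 16 h at 37 C; CellTiter-Glo luminescence served as the cytotoxicity measure.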

The nature of assay [7]: p53 small molecule agonists, cell-based qHTS assay with rat liver microsomes: qHTS cell viability counter screen (AID 1963580). Also: nearly all actives have a fitted effect of over 45% in size. The gist of the method: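 Intracellular ATP, by CellTiter-Glo luminescence, defines viability. HCT-116 p53RE-bla cells, 4,000 per well, were compound-treated in the presence of rat liver microsomes and NADPH for 16 h at 37 C.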
Assay [8] is described as follows: p53 small molecule agonists, cell-based qHTS assay: qHTS cell viability counter screen (AID 1963581). Also: nearly all actives have a fitted effect of over 45% in size. The gist of the method:
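Cells: HCT-116 with p53 response element-driven beta-lactamase. Treatment: 16 h, 37 C, compounds in DMSO. Read: CellTiter-Glo luminescence after 30 min RT.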

The nature of assay [9]: p53 small molecule agonists, cell-based qHTS assay (AID 1963582; active = well fitted activation curve with a large enough effect in the signal ratio in the repeat runs, not every such curve was filed as active; the % refers to the signal ratio). An outline of the steps: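 Quantitative HTS in p53RE-bla cells: after a 5 h settling period, compounds delivered in DMSO were left on cells for 16 h at 37 C, and reporter induction was measured as fluorescence following 2 h substrate loading.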
Assay [10] deals with 5-hydroxytryptamine receptor 2A (Homo sapiens) (UniProt P28223). Briefly: 5-hydroxytryptamine receptor 2A (HTR2A) small molecule antagonists, cell-based qHTS assay (AID 1963586). Also: nearly all actives have a fitted effect of over 45% in size. Also: potency is read from the fitted curve at half-maximal effect. An outline of the steps:
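Antagonist-mode intracellular calcium assay: DOI (4 nM) added after 5 min compound pre-incubation at room temperature to dye-loaded HTR2A-CHO cells. Fluorescence followed for 3 min, sampled every second.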

Assay [11] has the same target. The assay is described as follows: 5-hydroxytryptamine receptor 2A (HTR2A) small molecule agonists, cell-based qHTS assay (AID 1963587). Also: nearly all actives have a fitted effect of over 30% in size. An outline of the steps: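 Kinetic calcium-flux fluorescence (2 min, 1 sec intervals) after compound addition in agonist mode. HTR2A-CHO cells were cultured 18 h, then dye-loaded 1 h at 37 C.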
For assay [12], the target named is Muscarinic acetylcholine receptor M1 (Homo sapiens) (UniProt P11229). Briefly: Cholinergic receptor muscarinic 1 (CHRM1) small molecule antagonists, cell-based qHTS assay (AID 1963588). Also: nearly all actives have a fitted effect of over 40% in size. The gist of the method: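 CHRM1-CHO calcium-flux assay, antagonist mode. Cells were seeded 18 h, dye-loaded 1 h at 37 C and given compound for 5 min at RT, then acetylcholine was added at 50nM. FDSS fluorescence was read 3 min; 15 concentrations, three runs.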

The target is the same in assay [13]. The assay is described as follows: Cholinergic receptor muscarinic 1 (CHRM1) small molecule agonists, cell-based qHTS assay (AID 1963589). Also: nearly all actives have a fitted effect of over 35% in size. The gist of the method: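 Agonist-mode qHTS in CHO cells stably carrying human muscarinic M1. Intracellular calcium is tracked by fluorescence every second after compound transfer; each compound runs at 15 concentrations in three independent runs.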

Assay [14] is described as follows: cAMP Responsive Elements (CRE) small molecule antagonists, cell-based qHTS assay (AID 1963591; active = well fitted inhibition curve with a large enough effect in the signal ratio in the repeat runs, not every such curve was filed as active; the % refers to the signal ratio). An outline of the steps: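 Antagonist mode: test compounds are co-incubated with the adenylyl cyclase activator NKH477 (0.25 uM final) on CRE-bla HEK293T cells for 3 h at 37 °C, followed by LiveBLAzer substrate loading.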
Assay [15] addresses Beta-2 adrenergic receptor (Homo sapiens) (UniProt P07550). The assay is described as follows: Adrenergic beta2 receptor (ADRB2) small molecule antagonists, cell-based qHTS assay (AID 1963592). Also: series mostly up to about 92 µM; nearly all actives have a fitted effect of over 50% in size. An outline of the steps:
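Cells (CHO, stable ADRB2 overexpression) incubated 18-20hr at 37C; compounds added from DMSO; agonist mix (1nM isoproterenol, 100uM IBMX, 25uM Ro-20-1724) added; 0.5hr RT; d2-cAMP and anti-cAMP-cryptate added; 1hr RT; 665/615 nm read.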

For assay [16] the target is unchanged. The assay is described as follows: Adrenergic beta2 receptor (ADRB2) small molecule agonists, cell-based qHTS assay (AID 1963593).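 Also: CHO cells stably overexpressing human ADRB2.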 An outline of the steps:
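CHO cells stably over-expressing ADRB2 were plated overnight at 37C, then dosed with compounds plus a stimulation mix containing 100uM IBMX and 25uM Ro-20-1724 for 0.5hr at room temperature. cAMP was measured by HTRF competition, 1hr.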

Assay [17] has as its target D(2) dopamine receptor (Homo sapiens) (UniProt P14416). The assay is described as follows: Dopamine D2 receptor (DRD2) small molecule agonists, cell-based qHTS assay (AID 1963594). Also: nearly all actives have a fitted effect of over 35% in size. An outline of the steps: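 cAMP accumulation in DRD2-HEK293 cells measured by HTRF after 1 h detection; compounds added 10 min before NKH477 (200nM […]) forskolin-analogue stimulation, 30 min at room temperature, with Ro20-1724 present at 0.1 mM final.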

Assay [18] addresses KiSS-1 receptor (Homo sapiens) (UniProt Q969F8). Briefly: Human kisspeptin (KISS1R) small molecule agonists, calcium flux assay in KISS1R-HEK293 cells (AID 1920064; active = well fitted curve in the direction sought with a large enough effect in the repeat runs; an effect the other way counts as inactive or inconclusive). The gist of the method: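 Cells plated and incubated 18 h; dye added, 1 h at 37 C; compounds in DMSO pinned in; signal read at 480/540 nm every second for 3 min. Each compound tested at 15 concentrations in triplicate.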

Assay [19] is described as follows: cAMP Responsive Elements (CRE) small molecule agonists, cell-based qHTS assay (AID 1963590). Also: potency is read from the fitted curve at half-maximal effect. The gist of the method:
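Agonist mode qHTS in CRE-bla HEK 293T cells: compounds dosed from DMSO for 3 h at 37 C/5% CO2, followed by LiveBLAzer B/G FRET substrate for 2 h at room temperature.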

In assay [20] the target is D(2) dopamine receptor (Homo sapiens) (UniProt P14416). Briefly: Dopamine D2 receptor (DRD2) small molecule antagonists, cell-based qHTS assay (AID 1963595; active = well fitted inhibition curve with a large enough effect in the signal ratio in the repeat runs, with a control signal flat; the % refers to the signal ratio). The gist of the method: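 DRD2-HEK293; 0.1 mM Ro20-1724; cpd 10 min RT; NKH477 200 nM + quinpirole 12 nM, 30 min RT; HTRF cAMP (cAMP-d2/anti-cAMP cryptate), 665/620 nm ratio after 1 h.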
D(2) dopamine receptor (Homo sapiens), sequence (P14416 whole entry, looked up): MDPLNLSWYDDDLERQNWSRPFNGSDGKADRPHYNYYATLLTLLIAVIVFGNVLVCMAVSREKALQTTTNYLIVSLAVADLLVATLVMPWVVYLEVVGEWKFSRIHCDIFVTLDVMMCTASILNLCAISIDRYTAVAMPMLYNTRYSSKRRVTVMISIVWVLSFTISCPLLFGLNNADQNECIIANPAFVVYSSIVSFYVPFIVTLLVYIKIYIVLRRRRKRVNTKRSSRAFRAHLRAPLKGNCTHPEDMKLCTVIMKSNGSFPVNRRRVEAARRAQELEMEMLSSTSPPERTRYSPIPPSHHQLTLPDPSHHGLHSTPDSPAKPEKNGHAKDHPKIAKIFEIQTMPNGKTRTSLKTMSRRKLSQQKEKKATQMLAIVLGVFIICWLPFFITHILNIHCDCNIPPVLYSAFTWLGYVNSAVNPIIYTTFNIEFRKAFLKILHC

Beta-2 adrenergic receptor (Homo sapiens), sequence (P07550 whole entry, looked up): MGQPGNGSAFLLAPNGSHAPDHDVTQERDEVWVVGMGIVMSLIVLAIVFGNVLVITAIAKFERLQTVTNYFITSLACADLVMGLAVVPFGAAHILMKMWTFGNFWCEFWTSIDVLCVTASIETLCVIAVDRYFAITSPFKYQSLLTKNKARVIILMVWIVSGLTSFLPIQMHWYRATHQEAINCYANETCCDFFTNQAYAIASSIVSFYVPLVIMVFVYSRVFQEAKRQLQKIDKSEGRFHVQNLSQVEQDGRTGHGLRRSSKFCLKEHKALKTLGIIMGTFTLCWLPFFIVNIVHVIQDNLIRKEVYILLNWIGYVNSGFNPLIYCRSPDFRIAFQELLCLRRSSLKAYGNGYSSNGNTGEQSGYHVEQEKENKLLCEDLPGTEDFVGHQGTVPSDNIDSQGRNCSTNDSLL
5-hydroxytryptamine receptor 2A (Homo sapiens), sequence (P28223 whole entry, looked up): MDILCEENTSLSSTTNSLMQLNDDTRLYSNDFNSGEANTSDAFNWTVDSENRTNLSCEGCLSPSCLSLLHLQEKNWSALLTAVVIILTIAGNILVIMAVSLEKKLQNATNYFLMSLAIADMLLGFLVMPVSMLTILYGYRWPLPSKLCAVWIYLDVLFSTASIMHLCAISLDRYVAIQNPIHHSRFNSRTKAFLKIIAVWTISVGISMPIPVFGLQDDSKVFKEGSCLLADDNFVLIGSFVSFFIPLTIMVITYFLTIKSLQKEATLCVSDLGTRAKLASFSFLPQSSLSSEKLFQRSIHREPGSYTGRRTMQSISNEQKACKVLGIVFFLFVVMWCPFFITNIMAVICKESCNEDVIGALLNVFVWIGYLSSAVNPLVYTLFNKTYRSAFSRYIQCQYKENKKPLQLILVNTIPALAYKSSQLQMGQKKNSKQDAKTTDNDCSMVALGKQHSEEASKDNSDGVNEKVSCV
Gonadotropin-releasing hormone receptor (Homo sapiens), sequence (P30968 whole entry, looked up): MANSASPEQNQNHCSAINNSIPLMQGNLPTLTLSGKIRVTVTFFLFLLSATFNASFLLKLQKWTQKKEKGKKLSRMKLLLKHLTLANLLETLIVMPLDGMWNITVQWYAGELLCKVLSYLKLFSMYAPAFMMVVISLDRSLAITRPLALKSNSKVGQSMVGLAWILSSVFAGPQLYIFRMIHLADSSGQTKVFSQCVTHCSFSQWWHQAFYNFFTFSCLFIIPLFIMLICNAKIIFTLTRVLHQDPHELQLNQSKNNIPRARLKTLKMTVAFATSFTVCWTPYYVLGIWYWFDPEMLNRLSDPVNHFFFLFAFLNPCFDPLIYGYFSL
Muscarinic acetylcholine receptor M1 (Homo sapiens), sequence (P11229 whole entry, looked up): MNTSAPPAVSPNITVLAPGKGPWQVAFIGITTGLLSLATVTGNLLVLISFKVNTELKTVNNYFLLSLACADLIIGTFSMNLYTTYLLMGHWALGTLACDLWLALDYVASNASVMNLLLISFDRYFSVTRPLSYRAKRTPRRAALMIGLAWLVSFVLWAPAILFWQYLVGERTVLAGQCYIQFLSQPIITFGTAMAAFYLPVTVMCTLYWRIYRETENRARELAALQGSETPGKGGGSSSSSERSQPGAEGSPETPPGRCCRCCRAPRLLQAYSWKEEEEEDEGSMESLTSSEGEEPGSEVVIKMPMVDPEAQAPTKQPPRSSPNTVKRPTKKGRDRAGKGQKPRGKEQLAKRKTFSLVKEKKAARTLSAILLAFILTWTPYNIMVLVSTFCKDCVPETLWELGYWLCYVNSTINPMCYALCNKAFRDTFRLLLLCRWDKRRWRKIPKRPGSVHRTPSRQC
KiSS-1 receptor (Homo sapiens), sequence (Q969F8 whole entry, looked up): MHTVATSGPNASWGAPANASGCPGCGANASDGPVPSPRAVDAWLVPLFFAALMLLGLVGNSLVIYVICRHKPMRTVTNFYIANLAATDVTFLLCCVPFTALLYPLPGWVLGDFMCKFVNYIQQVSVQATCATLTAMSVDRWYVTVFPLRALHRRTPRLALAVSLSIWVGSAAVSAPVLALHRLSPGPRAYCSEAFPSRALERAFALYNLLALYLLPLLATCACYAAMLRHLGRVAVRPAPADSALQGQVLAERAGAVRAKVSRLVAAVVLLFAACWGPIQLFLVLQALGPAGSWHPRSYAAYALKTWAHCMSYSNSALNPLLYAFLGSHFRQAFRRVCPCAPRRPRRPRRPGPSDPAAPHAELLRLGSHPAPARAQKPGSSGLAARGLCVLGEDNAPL

Turning to `OCCN1CCN(CCCN2c3ccccc3C=Cc3ccccc32)CC1`, the Potency entry in assay [1], in assay [2], in assay [3], in [4], in [5] and in assay [6] was “inactive” in each case. Also, the Potency result in assay [7], in [8], in assay [9], in assay [11], in assay [12] and in assay [13] was “inactive” each time. In addition, the Potency entry in assay [14], in assay [15], in assay [16] and in [17] was “inactive” in each case. In assay [10], the Potency was 16.3 µM (active).
For `COS(C)(=O)=O`, the Potency result in assay [1], in [2], in assay [3], in [18], in assay [6] and in [7] was “inactive” throughout. Further, the Potency entry in assay [8], in assay [19], in assay [14], in assay [15], in assay [16] and in assay [17] was “inactive” throughout. Besides, in assay [20], the Potency result was “inactive”.
For the compound `CC1(C)[C@H]2CC[C@](C)(C2)[C@H]1O`, the Potency entry in assay [1], in [2], in assay [3], in assay [4], in assay [5] and in assay [6] was “inactive” throughout. Also, the Potency entry in assay [7], in assay [8], in [9], in assay [10], in [11] and in assay [12] was “inactive” in each case. Besides, the Potency entry in [13], in assay [19], in [14], in assay [15], in [16] and in [17] was “inactive” in each case.
On to `CCOc1ccc(Cc2nccc3cc(OCC)c(OCC)cc23)cc1OCC`, for which the Potency in assay [1] was 4.22 µM (active); in assay [19], 6.68 µM (active). Besides, the Potency result in assay [2], in assay [3], in assay [4], in assay [5], in assay [6] and in assay [7] was “inactive” in each case. The Potency result in assay [8], in assay [9], in assay [10], in assay [11], in [12] and in assay [13] was “inactive” in each case. Besides, the Potency result in assay [14], in assay [15] and in assay [17] was “inactive” in each case.
For the compound `O=C(O)c1cccc(C[C@@H]2COc3ccc(OCc4nc5cc(F)ccc5s4)cc3[C@@H]2O)c1`, the Potency entry in [1], in assay [2], in assay [3], in assay [4], in [5] and in assay [6] was “inactive” throughout. Also, the Potency entry in assay [7], in assay [8], in [9], in assay [10], in [11] and in [12] was “inactive” throughout. Further, the Potency result in [13], in assay [19], in [14], in assay [15], in assay [16] and in [17] was “inactive” each time. Moreover, the Potency result in assay [20] was “inactive”.
For the compound `CC1=CCC(C(C)(C)O)CC1` (configuration not stated), the Potency entry in assay [1], in assay [2], in assay [3], in [4], in assay [5] and in assay [6] was “inactive” each time. Besides, the Potency entry in assay [7], in assay [8], in assay [9], in assay [10], in [11] and in assay [12] was “inactive” in each case. Besides, the Potency entry in [13], in assay [19], in assay [14], in assay [15], in [16] and in [17] was “inactive” each time. Also, in assay [20], the Potency entry is “inactive”.
As for `CC(C)CCCC(C)CCO` (configuration not stated), the Potency result in assay [1], in assay [2], in assay [3], in [4], in [5] and in [6] was “inactive” each time. The Potency entry in assay [7], in assay [8], in assay [9], in assay [10], in assay [11] and in assay [12] was “inactive” throughout. The Potency result in assay [13], in assay [19], in [14], in [15], in [16] and in assay [17] was “inactive” in each case. Moreover, in [20], the Potency result is “inactive”.
